According to PubChem BioAssay (NCATS):
Results filed as inconclusive are left out. Unmarked numbers belong to inactive results. Activity calls are given as the source filed them. Calls come from the whole dose curve; as a rule, active = well fitted inhibition curve with a large enough effect; inconclusive = small, poorly fitted or top-dose-only effect; inactive = flat fitted curve, though single readings scatter.

System: SC27B
Test: qHTS profiling for inhibitors of Plasmodium falciparum proliferation (AID 504749); note: nearly all actives have a fitted effect of over 60% in size;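 for activity, negative = inhibition: 0% = DMSO vehicle and full inhibition = artemisinin control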
Details: P. falciparum in erythrocytes, SYBR Green DNA, 72 h; series mostly up to 28.7 µM; activity, negative = inhibition: at the top concentration
Method in brief: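 Fluorescence of SYBR Green-bound parasite DNA, read at 485/535 nm, served as the growth measure. Infected erythrocytes were cultured with compound 72 h; artemisinin (0.29 uM) and DMSO wells defined the normalization range.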
Potency is the fitted concentration of half-maximal effect.

Row | Compound | activity, negative = inhibition | Potency
1 | CC(=O)Nc1ncc([N+](=O)[O-])s1 | 11.5% | 
2 | C#C[C@]1(O)CC[C@H]2[C@@H]3CCc4cc(OC)ccc4[C@H]3CC[C@@]21C | 6.29% | 
3 | CC(=O)Nc1ccc(CC(=O)O)cc1 | -1.98% | 
4 | COc1ccc(-c2cc(C(F)F)nn2-c2ccc(S(N)(=O)=O)cc2)cc1F | 10.7% | 
5 | Nc1ccc(S(=O)(=O)Nc2cnc3ccccc3n2)cc1 | 2.8% | 
6 | CCCCCCCCCCCCCCCCO | 10.6% | 
7 | Cc1cccc(C)c1NC(=O)CN1CCCC1 | 0.767% | 
8 | C[N+]1(CC2COC(c3ccccc3)(C3CCCCC3)O2)CCCCC1 (configuration not stated) |  | 7.08 µM (active)
9 | CCCCNc1ccc(C(=O)OCCOCCOCCOCCOCCOCCOCCOCCOCCOC)cc1 | -5.59% [at 12.8 µM] | 
10 | NC(=S)N/N=C/c1cccnc1 | 5.46% | 
11 | O=C(O)P(=O)(O)O | -2.53% | 
12 | c1ccc(CC2=NCCN2)cc1 | 7.7% [at 12.8 µM] | 
13 | COc1ccc2c(c1)c1c3n2CCN(C)C3=NCC1 | 4.03% | 
14 | O=C(O)C1(C(=O)O)CCC1.[NH2-].[NH2-].[Pt+2] | 0.473% | 
15 | COc1cc(C(=S)N2CCOCC2)ccc1O | 4.88% | 
16 | O=C(O)C(Cc1cc(I)c(O)c(I)c1)c1ccccc1 (configuration not stated) | 2.42% | 
17 | COP(=O)(OC)OC(c1ccc(Cl)cc1)P(=O)(OC)OC (configuration not stated) | 12.1% | 
18 | CCCCNC(=O)NS(=O)(=O)c1ccc(N)cc1 | 10.6% | 
19 | CC(=O)Nc1ccc(OCC(O)CNC(C)C)cc1 (configuration not stated) | 2.19% | 
20 | CCCCCCCCOc1ccc(C(=O)c2ccccc2)c(O)c1 | 1.37% | 
21 | CCOc1ccccc1OCCN[C@H](C)Cc1ccc(OC)c(S(N)(=O)=O)c1 | 3.3% | 
22 | NS(=O)(=O)c1cc(C(=O)O)cc(N2CCCC2)c1Oc1ccccc1 | 2.5% [at 12.8 µM] | 
